{"source": "paper PMC11062922", "about": "(Nature Chemical Biology, 2023)", "key": {"PKN1": {"tested_on": "PKN1", "conditions": "read-out: apparent Kd, n = 1"}, "PLK4": {"tested_on": "PLK4", "conditions": "read-out: apparent Kd, n = 1"}}, "note": "Like-named read-outs stand apart in the source and are kept apart here.", "data": [{"substance": "Lestaurtinib", "values": [{"measurement": "potency estimated from few doses", "setting": "PKN1; compound concentrations:100 nM and 1000 nM (sheet 'Lestaurtinib' of Supplementary Table 1),run:Lestaurtinib_02624_R2,Plate:MR020", "value": 430, "unit": "nM"}, {"measurement": "potency estimated from few doses", "setting": "PKN1; compound concentrations:100 nM and 1000 nM (sheet 'Lestaurtinib' of Supplementary Table 1),run:Lestaurtinib_02624_R3,Plate:MR020", "value": 513, "unit": "nM"}, {"measurement": "potency estimated from few doses", "setting": "PKN1; compound concentrations:100 nM and 1000 nM (sheet 'Lestaurtinib' of Supplementary Table 1),run:Lestaurtinib_02724_R1,Plate:MR021", "value": 487, "unit": "nM"}, {"measurement": "potency estimated from few doses", "setting": "PKN1; compound concentrations:100 nM and 1000 nM (sheet 'Lestaurtinib' of Supplementary Table 1),run:Lestaurtinib_02724_R2,Plate:MR021", "value": 386, "unit": "nM"}, {"measurement": "potency estimated from few doses", "setting": "PKN1; compound concentrations:100 nM and 1000 nM (sheet 'Lestaurtinib' of Supplementary Table 1),run:Lestaurtinib_02741_R3,Plate:MR023", "value": 518, "unit": "nM"}, {"measurement": "potency estimated from few doses", "setting": "PKN1; compound concentrations:100 nM and 1000 nM (sheet 'Lestaurtinib' of Supplementary Table 1),run:Lestaurtinib_02748_R1,Plate:MR024", "value": 418, "unit": "nM"}, {"measurement": "potency estimated from few doses", "setting": "PKN1; compound concentrations:100 nM and 1000 nM (sheet 'Lestaurtinib' of Supplementary Table 1),run:Lestaurtinib_02748_R2,Plate:MR024", "value": 511, "unit": "nM"}, {"measurement": "potency estimated from few doses", "setting": "PKN1; compound concentrations:100 nM and 1000 nM (sheet 'Lestaurtinib' of Supplementary Table 1),run:Lestaurtinib_02748_R3,Plate:MR024", "value": 440, "unit": "nM"}, {"measurement": "potency estimated from few doses", "setting": "PKN1; compound concentrations:100 nM and 1000 nM (sheet 'Lestaurtinib' of Supplementary Table 1),run:Lestaurtinib_02752_R1,Plate:MR025", "value": 489, "unit": "nM"}, {"measurement": "potency estimated from few doses", "setting": "PKN1; compound concentrations:100 nM and 1000 nM (sheet 'Lestaurtinib' of Supplementary Table 1),run:Lestaurtinib_02752_R2,Plate:MR025", "value": 414, "unit": "nM"}, {"measurement": "potency estimated from few doses", "setting": "PKN1; compound concentrations:100 nM and 1000 nM (sheet 'Lestaurtinib' of Supplementary Table 1),run:Lestaurtinib_02752_R3,Plate:MR025", "value": 448, "unit": "nM"}, {"measurement": "potency estimated from few doses", "setting": "PKN1; compound concentrations:100 nM and 1000 nM (sheet 'Lestaurtinib' of Supplementary Table 1),run:Lestaurtinib_02765_R1,Plate:MR026", "value": 524, "unit": "nM"}, {"measurement": "potency estimated from few doses", "setting": "PKN1; compound concentrations:100 nM and 1000 nM (sheet 'Lestaurtinib' of Supplementary Table 1),run:Lestaurtinib_02765_R3,Plate:MR026", "value": 568, "unit": "nM"}, {"measurement": "potency estimated from few doses", "setting": "PKN1; compound concentrations:100 nM and 1000 nM (sheet 'Lestaurtinib' of Supplementary Table 1),run:Lestaurtinib_02766_R1,Plate:MR027", "value": 532, "unit": "nM"}, {"measurement": "potency estimated from few doses", "setting": "PKN1; compound concentrations:100 nM and 1000 nM (sheet 'Lestaurtinib' of Supplementary Table 1),run:Lestaurtinib_02766_R2,Plate:MR027", "value": 582, "unit": "nM"}, {"measurement": "potency estimated from few doses", "setting": "PKN1; compound concentrations:100 nM and 1000 nM (sheet 'Lestaurtinib' of Supplementary Table 1),run:Lestaurtinib_02766_R3,Plate:MR027", "value": 483, "unit": "nM"}, {"measurement": "potency estimated from few doses", "setting": "PKN1; compound concentrations:100 nM and 1000 nM (sheet 'Lestaurtinib' of Supplementary Table 1),run:Lestaurtinib_02768_R1,Plate:MR028", "value": 403, "unit": "nM"}, {"measurement": "potency estimated from few doses", "setting": "PKN1; compound concentrations:100 nM and 1000 nM (sheet 'Lestaurtinib' of Supplementary Table 1),run:Lestaurtinib_02768_R2,Plate:MR028", "value": 488, "unit": "nM"}, {"measurement": "potency estimated from few doses", "setting": "PKN1; compound concentrations:100 nM and 1000 nM (sheet 'Lestaurtinib' of Supplementary Table 1),run:Lestaurtinib_02768_R3,Plate:MR028", "value": 424, "unit": "nM"}, {"measurement": "potency estimated from few doses", "setting": "PKN1; compound concentrations:100 nM and 1000 nM (sheet 'Lestaurtinib' of Supplementary Table 1),run:Lestaurtinib_02795_R1,Plate:MR022", "value": 453, "unit": "nM"}, {"measurement": "potency estimated from few doses", "setting": "PKN1; compound concentrations:100 nM and 1000 nM (sheet 'Lestaurtinib' of Supplementary Table 1),run:Lestaurtinib_02795_R2,Plate:MR022", "value": 443, "unit": "nM"}, {"measurement": "potency estimated from few doses", "setting": "PKN1; compound concentrations:100 nM and 1000 nM (sheet 'Lestaurtinib' of Supplementary Table 1),run:Lestaurtinib_02795_R3,Plate:MR022", "value": 422, "unit": "nM"}, {"measurement": "potency estimated from few doses", "setting": "PKN1; compound concentrations:100 nM and 1000 nM (sheet 'Lestaurtinib' of Supplementary Table 1),run:Lestaurtinib_02802_R1,Plate:MR029", "value": 473, "unit": "nM"}, {"measurement": "potency estimated from few doses", "setting": "PKN1; compound concentrations:100 nM and 1000 nM (sheet 'Lestaurtinib' of Supplementary Table 1),run:Lestaurtinib_02802_R2,Plate:MR029", "value": 433, "unit": "nM"}, {"measurement": "potency estimated from few doses", "setting": "PKN1; compound concentrations:100 nM and 1000 nM (sheet 'Lestaurtinib' of Supplementary Table 1),run:Lestaurtinib_02802_R3,Plate:MR029", "value": 181, "unit": "nM"}, {"measurement": "potency estimated from few doses", "setting": "PKN1; compound concentrations:100 nM and 1000 nM (sheet 'Lestaurtinib' of Supplementary Table 1),run:Lestaurtinib_03172_R1,Plate:MR031", "value": 435, "unit": "nM"}, {"measurement": "potency estimated from few doses", "setting": "PKN1; compound concentrations:100 nM and 1000 nM (sheet 'Lestaurtinib' of Supplementary Table 1),run:Lestaurtinib_03172_R3,Plate:MR031", "value": 358, "unit": "nM"}, {"measurement": "potency estimated from few doses", "setting": "PKN1; compound concentrations:100 nM and 1000 nM (sheet 'Lestaurtinib' of Supplementary Table 1),run:Lestaurtinib_03252_R2,Plate:MR032", "value": 94.9, "unit": "nM"}, {"measurement": "potency estimated from few doses", "setting": "PKN1; compound concentrations:100 nM and 1000 nM (sheet 'Lestaurtinib' of Supplementary Table 1),run:Lestaurtinib_03260_R1,Plate:MR033", "value": 514, "unit": "nM"}, {"measurement": "potency estimated from few doses", "setting": "PKN1; compound concentrations:100 nM and 1000 nM (sheet 'Lestaurtinib' of Supplementary Table 1),run:Lestaurtinib_03260_R2,Plate:MR033", "value": 559, "unit": "nM"}, {"measurement": "potency estimated from few doses", "setting": "PKN1; compound concentrations:100 nM and 1000 nM (sheet 'Lestaurtinib' of Supplementary Table 1),run:Lestaurtinib_03260_R3,Plate:MR033", "value": 518, "unit": "nM"}, {"measurement": "potency estimated from few doses", "setting": "PLK4; compound concentrations:100 nM and 1000 nM (sheet 'Lestaurtinib' of Supplementary Table 1),run:Lestaurtinib_02339_R1,Plate:MR001", "value": 80.5, "unit": "nM"}, {"measurement": "potency estimated from few doses", "setting": "PLK4; compound concentrations:100 nM and 1000 nM (sheet 'Lestaurtinib' of Supplementary Table 1),run:Lestaurtinib_02339_R2,Plate:MR001", "value": 64.4, "unit": "nM"}, {"measurement": "potency estimated from few doses", "setting": "PLK4; compound concentrations:100 nM and 1000 nM (sheet 'Lestaurtinib' of Supplementary Table 1),run:Lestaurtinib_02339_R3,Plate:MR001", "value": 51.7, "unit": "nM"}, {"measurement": "potency estimated from few doses", "setting": "PLK4; compound concentrations:100 nM and 1000 nM (sheet 'Lestaurtinib' of Supplementary Table 1),run:Lestaurtinib_02364_R2,Plate:MR002", "value": 202, "unit": "nM"}, {"measurement": "potency estimated from few doses", "setting": "PLK4; compound concentrations:100 nM and 1000 nM (sheet 'Lestaurtinib' of Supplementary Table 1),run:Lestaurtinib_02367_R1,Plate:MR003", "value": 62.3, "unit": "nM"}, {"measurement": "potency estimated from few doses", "setting": "PLK4; compound concentrations:100 nM and 1000 nM (sheet 'Lestaurtinib' of Supplementary Table 1),run:Lestaurtinib_02367_R2,Plate:MR003", "value": 75.5, "unit": "nM"}, {"measurement": "potency estimated from few doses", "setting": "PLK4; compound concentrations:100 nM and 1000 nM (sheet 'Lestaurtinib' of Supplementary Table 1),run:Lestaurtinib_02381_R1,Plate:MR004", "value": 71, "unit": "nM"}, {"measurement": "potency estimated from few doses", "setting": "PLK4; compound concentrations:100 nM and 1000 nM (sheet 'Lestaurtinib' of Supplementary Table 1),run:Lestaurtinib_02381_R2,Plate:MR004", "value": 73.6, "unit": "nM"}, {"measurement": "potency estimated from few doses", "setting": "PLK4; compound concentrations:100 nM and 1000 nM (sheet 'Lestaurtinib' of Supplementary Table 1),run:Lestaurtinib_02381_R3,Plate:MR004", "value": 93.7, "unit": "nM"}, {"measurement": "potency estimated from few doses", "setting": "PLK4; compound concentrations:100 nM and 1000 nM (sheet 'Lestaurtinib' of Supplementary Table 1),run:Lestaurtinib_02407_R1,Plate:MR005", "value": 45.6, "unit": "nM"}, {"measurement": "potency estimated from few doses", "setting": "PLK4; compound concentrations:100 nM and 1000 nM (sheet 'Lestaurtinib' of Supplementary Table 1),run:Lestaurtinib_02407_R2,Plate:MR005", "value": 39.3, "unit": "nM"}, {"measurement": "potency estimated from few doses", "setting": "PLK4; compound concentrations:100 nM and 1000 nM (sheet 'Lestaurtinib' of Supplementary Table 1),run:Lestaurtinib_02407_R3,Plate:MR005", "value": 47.3, "unit": "nM"}]}]}
